Laboratory results from PubChem BioAssay.
Where “and” joins values, the source holds several entries; their conditions need not be identical. Identical values can stand only once. Calls of active or inactive are those of the source.

Assays:
[1] = system: Plasmodium falciparum Sir2 (PF13_0152, Sir2A); assay: pfSir2 binders on small-molecule microarrays, primary screen, biochemical, small-molecule microarray, 635 nm fluorescence (AID 1098); settings: small-molecule microarray binding, fluorescence 635 nm; higher = more signal;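 note: score merges spot fluorescence intensity with its signal-to-noise ratio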
[2] = small-molecule microarray binders of probe aDKK1, primary screen, biochemical, biotinylated probe, 635/667 nm fluorescence (AID 1099); settings: higher = more signal;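 note: score merges 667nm spot fluorescence with signal to noise across triplicate slides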
[3] = small-molecule microarray binders of probe aCHRDL2, primary screen, biochemical, biotinylated probe, 635/667 nm fluorescence (AID 1100); settings: higher = more signal
[4] = splicing luciferase reporter signal modulators, primary screen, spliceosome inhibition project, cell-based, HEK293, splice +/- reporter (AID 1101); settings: luminescence, 24 h, higher = more signal, called active from +8 up or from −8 down;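 note: HEK293 cells carrying a splicing-competent luciferase reporter gene; test concentration not given here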
[5] = target: Fibroblast growth factor 10 (Homo sapiens) (UniProt O15520); assay: FGF10 binders on small-molecule microarrays, primary screen, biochemical, small-molecule microarray, 635 nm fluorescence (AID 1102); settings: FGF10 binding, fluorescence 635 nm, higher = more signal
[6] = system: glycogen synthase kinase-3 (GSK3A per assay name; protocol says GSK3B); assay: GSK3 binders on small-molecule microarrays, primary screen, biochemical, small-molecule microarray, 635 nm fluorescence, GSK3A (AID 1103); settings: small-molecule microarray binding, fluorescence 635 nm; higher = more signal; note: the record names both GSK3A and GSK3B
[7] = target: Epidermal growth factor receptor (Homo sapiens) (UniProt P00533); assay: EGFR binders on small-molecule microarrays, primary screen, biochemical, small-molecule microarray, 635 nm fluorescence (AID 1104); settings: EGFR binding, higher = more signal;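 note: score merges 667 nm emission intensity with spot signal to noise over triplicate slides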
[8] = target: Follistatin-related protein 3 (Homo sapiens) (UniProt O95633); assay: FSTL3 binders on small-molecule microarrays, primary screen, biochemical, small-molecule microarray, 635 nm fluorescence (AID 1105); settings: FSTL3 binding, higher = more signal;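 note: score merges emission near 667 nm and signal to noise per printed spot across three slides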
[9] = target: Dickkopf-related protein 1 (Homo sapiens) (UniProt O94907); assay: DKK1 binders on small-molecule microarrays, primary screen, biochemical, small-molecule microarray, 635 nm fluorescence scan (AID 1106); settings: DKK1 binding, higher = more signal;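 note: score merges emission near 667 nm with signal to noise over three replicate slides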
[10] = system: Inhibin beta A chain (activin A); assay: INHBA (activin A) binders on microarrays, primary screen, biochemical, small-molecule microarray, 635 nm fluorescence scan (AID 1107); settings: small-molecule microarray binding, higher = more signal;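 note: mouse activin A protein probed at 4.33 µg/mL on printed slides; score merges bound-protein fluorescence near 667 nm with spot signal-to-noise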
[11] = system: Human papillomavirus type 1a protein E7 (residues 44-93); assay: HPV1a E7 fragment binders on microarrays, primary screen, biochemical, small-molecule microarray, residues 44-93, 635 nm fluorescence (AID 1108); settings: small-molecule microarray binding, fluorescence 635 nm; higher = more signal;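 note: E7 fragment applied at 1 µg/mL in TBST for 1 h at 4 C; score combines spot fluorescence with its signal to noise ratio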
[12] = modulators of HCV replicon luciferase signal, primary screen, HCV replication inhibitor project, Huh7 cells, luciferase reporter (AID 1109); settings: 48 h, higher = more signal;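 note: huh7 hepatoma cells harbouring a luciferase neomycin HCV replicon reporter; luciferase luminescence as measure of HCV replicon replication; test concentration not given here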
[13] = target: Left-right determination factor 2 (Homo sapiens) (UniProt O00292); assay: LEFTY2 binders on small-molecule microarrays, primary screen, biochemical, small-molecule microarray, 635 nm fluorescence scan (AID 1110); settings: LEFTY2 binding, higher = more signal
[14] = target: Calmodulin-1 (Homo sapiens) (UniProt P0DP23); assay: CALM1 binders on microarrays, EGTA buffer, profiling panel, biochemical, small-molecule microarray, Cy5-labelled CALM1 (AID 1111); settings: Cy5-CALM1 binding fluorescence, higher = more signal;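 note: labelled calmodulin applied in Tris saline Tween buffer holding calcium plus EGTA and DTT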
[15] = target: Calmodulin-1 (Homo sapiens) (UniProt P0DP23); assay: calcium-bound CALM1 binders on microarrays, profiling panel, artefact control for SMM control-protein annotation, biochemical, small-molecule microarray, Cy5-labelled CALM1, plus calcium (AID 1112); settings: Cy5-CALM1 binding fluorescence, higher = more signal;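 note: score merges spot fluorescence with signal to noise from triplicate slides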
[16] = small-molecule microarray binders of probe aWnt5a, primary screen, biochemical, biotinylated probe, 635/667 nm fluorescence (AID 1113); settings: higher = more signal;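 note: score merges 667 nm fluorescence intensity with signal-to-noise per printed feature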
[17] = small-molecule microarray binders of probe aShh, primary screen, biochemical, biotinylated probe, 635/667 nm fluorescence (AID 1114); settings: higher = more signal;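 note: probe is biotin-labelled aShh protein from a stem cell growth factor screen; measures binding of labelled protein to compounds printed on the slide; score merges feature fluorescence at 667 nm with signal-to-noise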
[18] = small-molecule microarray binders of probe aNog, primary screen, biochemical, biotinylated probe, 635/667 nm fluorescence (AID 1115); settings: higher = more signal;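 note: probe is biotinylated aNog protein used at 0.15 µg/mL for 1 h at 4 C; z-score combines 667 nm fluorescence of each spot with its signal to noise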
[19] = target: Torsin-1A-interacting protein 1 (Homo sapiens) (UniProt Q5JTV8); assay: LAP1 binders from COS7 cell lysate, primary screen, small-molecule microarray, 635/667 nm fluorescence (AID 1116); settings: COS7-hLAP1 lysate binding, 635 nm fluorescence, higher = more signal
[20] = target: Alpha-bungarotoxin (Bungarus multicinctus) (UniProt P60615); assay: alpha-bungarotoxin binders on microarray, profiling panel, artefact control for SMM control protein annotation, biochemical, small-molecule microarray, Alexa647 label, 635/667 nm fluorescence (AID 1117); settings: alpha-BTX-A647 binding fluorescence, higher = more signal
Alpha-bungarotoxin (Bungarus multicinctus), sequence (P60615 whole entry, looked up): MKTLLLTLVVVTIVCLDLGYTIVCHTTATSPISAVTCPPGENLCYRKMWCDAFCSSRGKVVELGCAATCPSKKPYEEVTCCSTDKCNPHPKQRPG

Left-right determination factor 2 (Homo sapiens), sequence (O00292 whole entry, looked up): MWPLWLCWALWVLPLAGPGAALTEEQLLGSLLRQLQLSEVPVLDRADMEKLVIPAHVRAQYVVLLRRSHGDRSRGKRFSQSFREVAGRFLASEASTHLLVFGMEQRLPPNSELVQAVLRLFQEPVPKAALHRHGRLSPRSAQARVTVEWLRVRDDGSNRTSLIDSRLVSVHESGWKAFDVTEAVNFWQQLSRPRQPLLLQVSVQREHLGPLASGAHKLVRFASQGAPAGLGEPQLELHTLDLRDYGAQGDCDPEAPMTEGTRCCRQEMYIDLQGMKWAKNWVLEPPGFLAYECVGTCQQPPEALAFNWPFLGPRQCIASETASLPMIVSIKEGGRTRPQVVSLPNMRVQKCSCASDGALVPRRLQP
Dickkopf-related protein 1 (Homo sapiens), sequence (O94907 whole entry, looked up): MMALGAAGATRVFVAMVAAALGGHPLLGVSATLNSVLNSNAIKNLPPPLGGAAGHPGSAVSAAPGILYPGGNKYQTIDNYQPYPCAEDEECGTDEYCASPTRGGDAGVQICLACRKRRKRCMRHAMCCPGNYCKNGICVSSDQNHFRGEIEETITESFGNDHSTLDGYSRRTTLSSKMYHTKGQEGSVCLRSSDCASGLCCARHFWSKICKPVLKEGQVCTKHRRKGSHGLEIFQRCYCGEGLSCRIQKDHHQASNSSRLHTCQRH
Fibroblast growth factor 10 (Homo sapiens), sequence (O15520 whole entry, looked up): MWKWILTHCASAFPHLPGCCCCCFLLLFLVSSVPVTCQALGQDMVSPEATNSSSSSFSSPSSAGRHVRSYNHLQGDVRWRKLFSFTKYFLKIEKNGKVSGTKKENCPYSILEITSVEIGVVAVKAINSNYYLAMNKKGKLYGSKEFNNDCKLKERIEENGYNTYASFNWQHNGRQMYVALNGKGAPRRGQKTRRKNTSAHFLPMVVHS
Torsin-1A-interacting protein 1 (Homo sapiens), sequence (Q5JTV8 whole entry, looked up): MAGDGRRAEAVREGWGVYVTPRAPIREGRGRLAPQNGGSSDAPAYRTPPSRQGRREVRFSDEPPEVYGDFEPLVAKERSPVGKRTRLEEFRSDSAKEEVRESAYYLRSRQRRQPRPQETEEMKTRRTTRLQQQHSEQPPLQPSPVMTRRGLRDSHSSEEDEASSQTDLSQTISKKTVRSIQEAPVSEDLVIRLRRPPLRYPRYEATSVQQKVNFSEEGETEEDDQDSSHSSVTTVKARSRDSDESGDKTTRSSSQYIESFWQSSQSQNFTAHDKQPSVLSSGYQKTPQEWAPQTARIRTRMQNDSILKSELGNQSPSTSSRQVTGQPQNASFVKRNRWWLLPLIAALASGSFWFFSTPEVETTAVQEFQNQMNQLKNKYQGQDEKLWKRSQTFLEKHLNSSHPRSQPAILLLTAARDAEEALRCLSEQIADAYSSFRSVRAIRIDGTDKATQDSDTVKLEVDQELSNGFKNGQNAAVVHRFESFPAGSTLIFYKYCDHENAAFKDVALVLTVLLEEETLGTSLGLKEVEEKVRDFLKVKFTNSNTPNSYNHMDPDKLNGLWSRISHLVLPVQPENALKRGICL
Epidermal growth factor receptor (Homo sapiens), sequence (P00533 whole entry, looked up): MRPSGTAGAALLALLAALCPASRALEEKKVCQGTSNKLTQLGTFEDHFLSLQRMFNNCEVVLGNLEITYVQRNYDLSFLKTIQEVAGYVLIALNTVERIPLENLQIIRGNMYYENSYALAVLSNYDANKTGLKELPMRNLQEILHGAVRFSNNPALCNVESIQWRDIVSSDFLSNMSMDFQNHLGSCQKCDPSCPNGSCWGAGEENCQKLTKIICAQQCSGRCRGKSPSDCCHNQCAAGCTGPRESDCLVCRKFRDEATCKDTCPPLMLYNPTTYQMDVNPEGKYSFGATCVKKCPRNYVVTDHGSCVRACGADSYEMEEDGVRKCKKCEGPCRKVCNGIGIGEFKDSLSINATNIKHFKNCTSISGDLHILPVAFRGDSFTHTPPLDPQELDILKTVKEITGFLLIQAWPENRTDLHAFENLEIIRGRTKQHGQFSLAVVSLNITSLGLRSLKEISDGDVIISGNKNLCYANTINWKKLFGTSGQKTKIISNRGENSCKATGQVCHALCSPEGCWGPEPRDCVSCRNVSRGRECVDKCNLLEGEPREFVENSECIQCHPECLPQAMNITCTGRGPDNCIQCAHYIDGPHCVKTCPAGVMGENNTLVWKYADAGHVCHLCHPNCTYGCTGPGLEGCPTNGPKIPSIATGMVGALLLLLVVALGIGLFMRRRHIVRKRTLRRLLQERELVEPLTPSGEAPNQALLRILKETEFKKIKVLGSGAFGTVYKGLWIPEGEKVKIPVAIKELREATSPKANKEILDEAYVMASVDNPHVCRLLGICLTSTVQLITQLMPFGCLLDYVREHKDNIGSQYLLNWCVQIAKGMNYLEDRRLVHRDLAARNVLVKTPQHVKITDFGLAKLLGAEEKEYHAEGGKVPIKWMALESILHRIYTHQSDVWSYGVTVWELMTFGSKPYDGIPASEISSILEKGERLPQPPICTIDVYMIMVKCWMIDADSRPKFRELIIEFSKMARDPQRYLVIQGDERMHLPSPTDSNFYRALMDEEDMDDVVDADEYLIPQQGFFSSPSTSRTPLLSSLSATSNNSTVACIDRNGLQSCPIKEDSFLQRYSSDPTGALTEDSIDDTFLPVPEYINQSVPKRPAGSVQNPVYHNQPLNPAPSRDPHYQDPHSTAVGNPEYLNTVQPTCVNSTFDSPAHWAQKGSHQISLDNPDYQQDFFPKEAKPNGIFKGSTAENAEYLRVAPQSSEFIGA
Follistatin-related protein 3 (Homo sapiens), sequence (O95633 whole entry, looked up): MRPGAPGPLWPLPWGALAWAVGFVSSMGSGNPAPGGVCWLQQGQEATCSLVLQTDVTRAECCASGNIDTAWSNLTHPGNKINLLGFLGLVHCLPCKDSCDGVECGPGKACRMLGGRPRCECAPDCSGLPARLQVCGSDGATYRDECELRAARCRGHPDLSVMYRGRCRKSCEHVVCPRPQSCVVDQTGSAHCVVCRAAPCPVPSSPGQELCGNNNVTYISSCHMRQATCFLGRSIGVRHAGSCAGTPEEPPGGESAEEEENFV

Row | SMILES | composite z-score [1] | composite z-score [2] | composite z-score [3] | z-score [4] | composite z-score [5] | composite z-score [6] | composite z-score [7] | composite z-score [8] | composite z-score [9] | composite z-score [10] | composite z-score [11] | z-score [12] | composite z-score [13] | composite z-score [14] | composite z-score [15] | composite z-score [16] | composite z-score [17] | composite z-score [18] | composite z-score [19] | composite z-score [20]
1 | Cc1ccc(S(=O)(=O)N[C@@H]2COC(=O)CC=C[C@@H](C)[C@@H]3C=C[C@H](O)[C@@H](COC(=O)CC=C[C@H]2C)O3)cc1 | 0.527 and 0.241 | -0.553 and -0.331 | -1.15 and -0.466 | -0.371 (inactive) and -1.35 (inactive) | 0.606 and 0.174 | 0.126 and 0.233 | 0.884 and 0.383 | 1.08 and 0.451 | 1.13 and 0.389 | 1.03 and -0.134 | -0.813 and -0.0304 | -0.606 and -1.32 | 1.21 and 0.343 | -0.657 and -0.267 | -1.1 and -0.778 | -0.172 and -0.0044 | -0.0977 and -0.0035 | -0.0965 and -0.116 | 0.11 and 0.433 | -0.268 and 0.391
2 | Cc1ccc(S(=O)(=O)OC[C@@H]2CN3[C@@H](CC[C@@H](C)[C@@H]3c3ccc(Br)cc3)C(=O)O2)cc1 | 0.257 and 0.321 | 0.151 and 0.128 | -0.234 and -0.289 | 0.479 (inactive) and 0.402 (inactive) | 0.0993 and 0.625 | 0.0442 and 0.372 | 0.352 and 0.49 | 0.0546 and 0.262 | 0.235 and 0.46 | 0.758 and 0.354 | 0.574 and 0.644 | -0.796 and -0.729 | 0.57 and 0.483 | 0.192 and 0.679 | 0.2 and -0.302 | -0.0704 and 0.0194 | -0.237 and -0.16 | -0.172 and -0.0898 | 0.301 and 0.359 | 0.153 and 0.448
3 | C=C[C@@H](C)[C@H](O)c1ccc(O)c2ccccc12 | 1.09 and 0.905 | -0.493 and -0.379 | -0.289 and 0.255 | 0.126 (inactive) and 0.292 (inactive) | -0.309 and -0.862 | -0.347 and -0.958 | 0.617 and -0.987 | 0.294 and -0.579 | 0.481 and -0.33 | 1.53 and 1.13 | -0.54 and -1.74 | -0.857 and -0.0113 | 0.265 and -0.863 | -1.27 and -1.29 | -1.21 and -1.19 | -0.224 and -0.283 | -0.0035 and -0.0709 | -0.157 and -0.299 | -0.444 and -0.659 | -0.286 and -0.508
4 | C=CCN(C(=O)C(c1cccs1)N(CCOCCO)C(=O)/C=C\C(=O)O)C(C)(C)C (stereo not given) | -1.45 and 1.17 | -0.214 and -0.188 | 0.336 and 0.718 | -0.0364 (inactive) and 0.0433 (inactive) | -1.34 and -1.24 | -1.46 and -0.651 | -1.21 and -0.944 | -1.64 and -1.94 | -2.14 and -2.17 | -0.96 and -1.53 | -1.34 and -0.3 | 0.399 and -0.274 | -2.67 and -2.46 | -1.36 and -0.361 | -0.183 and 0.48 | -0.154 and -0.239 | -0.174 and 0.151 | -0.0689 and 0.106 | 0.17 and -0.417 | -2.22 and -0.34
5 | CCOC(=O)NN=C1C[C@@H](O)[C@@H](O)[C@@H]2[C@@H]3C(=O)N(Cc4ccccc4)C(=O)[C@@H]3CC[C@@H]12 | 0.454 | -0.287 | -0.655 | 0.477 (inactive) | 0.118 | 0.304 | 0.542 | 0.59 | 0.355 | -0.208 | -0.337 | -0.16 | 0.349 | -0.546 | -0.659 | 0.134 | -0.2 | -0.207 | 0.297 | -0.168
6 | CC(CO)N1C(=O)[C@@H]2C3C(=O)OCCC=C[C@H]3OC23C=CCN(C(C)(C)C)C(=O)[C@@H]13 (stereo not given in full) | -0.117 and -0.15 | -0.216 and 0.073 | 0.254 and 0.178 | 0.612 (inactive) and -0.541 (inactive) | -0.941 and 0.229 | -0.875 and 0.449 | -0.839 and -0.726 | -0.464 and 0.008 | -0.476 and -0.008 | 0.298 and 1.11 | -0.925 and -1 | -0.319 and -0.502 | -1.51 and -0.114 | -0.286 and -0.991 | 1.02 and -1.03 | -0.222 and -0.0584 | -0.168 and -0.0553 | -0.219 and -0.46 | 0.232 and 1.48 | -2.94 and -0.198
7 | CC(C)CCN1CCc2nc(-c3ccccc3)c3c(c2C1)CO[C@@H](C)C3 | -0.0208 | 0.233 | -0.148 | 0.109 (inactive) | 0.476 | 0.77 | 0.516 | 0.579 | 0.689 | 0.55 | 1.35 | -0.952 | 0.457 | -0.083 | -0.399 | -0.0944 | -0.138 | -0.036 | 0.565 | 0.416
8 | C=CC[C@H](O)c1ccc(OCCO)cc1 | 0.142 and -0.925 | 0.203 and -0.308 | 0.777 and 0.484 | 0.296 (inactive) and 2.7 (inactive) | -0.603 and -0.328 | -0.92 and -2.17 | -0.883 and -0.455 | -0.382 and -0.0904 | -1.06 and -0.251 | 0.149 and 0.677 | -0.664 and -3.44 | -0.921 and 0.924 | -0.774 and -0.827 | -1.14 and -0.814 | 0.237 and 0.234 | -0.176 and -0.139 | -0.221 and -0.288 | -0.0144 and 0.419 | -0.24 and -1.3 | 2.4 and -0.101
